IMPase inh: membrane-permeable compound that blocks inositol monophosphatase. P97697. CHO-M1 cells, IP1 accumulation, HTRF TR-FRET ratio. inhibition (IP1 accumulation), % at 46.1 µM. 120,000 tested, under 10 active. AID 901; active means well fitted curve in the direction sought with a large enough effect in the signal ratio, not every such curve was filed as active; inconclusive means small, poorly fitted or top-dose-only effect, or a change in a side signal; inactive means no such curve, though single readings can be large or run the other way; the % refers to the signal ratio;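 further: cells stimulated with carbachol in lithium chloride buffer; higher means more IMPase inhibition seen as more IP1 and lower FRET ratio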
Target sequence (P97697 whole entry, looked up): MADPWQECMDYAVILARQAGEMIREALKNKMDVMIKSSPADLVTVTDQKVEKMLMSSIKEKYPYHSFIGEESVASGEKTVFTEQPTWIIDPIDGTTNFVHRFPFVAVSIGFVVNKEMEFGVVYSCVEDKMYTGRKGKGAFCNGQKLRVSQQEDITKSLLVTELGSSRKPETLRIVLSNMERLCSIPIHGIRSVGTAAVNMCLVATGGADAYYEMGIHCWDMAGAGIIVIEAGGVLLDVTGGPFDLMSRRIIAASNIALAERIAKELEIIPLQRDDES
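Measured: the HTRF emission ratio (665/620 nm) plus the 620 nm donor channel, each fitted to the Hill equation to give AC50. Cells were CHO-M1 given compounds up to 46 uM and a 30 min carbachol stimulation at 37C.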
ALDH1A1 inh: ALDH1A1 (human) enzyme inhibition; Purified ALDH1A1, NADH fluorescence, propionaldehyde substrate; Potency, µM (series often up to 75.3 µM), usual class: inhibitors; 220,000 compounds, 7.3% hits; AID 1030
PNC inhibitor: perinucleolar compartment assembly inhibition. 140,000 compounds, 3.1% hits. PC3M PTB-GFP, PNC prevalence imaging, 16 h; hits give low values. activity change (PNC), negative = inhibition, % at 10 µM. AID 2417;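 active means readout at or below -70, meaning at least 70% loss of cells showing the perinucleolar compartment, a nuclear body marking cancer cells; inconclusive means readout between -30 and a set limit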
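Read-out is percentage of cells bearing a perinucleolar compartment, from automated 20x imaging of fixed, Hoechst-stained PC3M PTB-GFP cells. Cells were seeded 4 h, then exposed 16 h to compound (23 nl of library stock) in duplicate plates.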
NPSR antag: antagonists of human neuropeptide S receptor cAMP signaling. CHO-NPSR cells, cAMP TR-FRET, antagonist mode. Potency, µM (top dose mostly 38.3 µM), actives largely listed as inhibitors. AID 1461. 220,000 compounds, 1% hits. Q6W5P4; active means well fitted curve in the direction sought with a large enough effect; inconclusive means small, poorly fitted or top-dose-only effect, or another doubt; inactive means no such curve, though single readings can be large; an effect the other way counts as inactive or inconclusive; further: nearly all actives have a fitted effect of over 50% in size
Target sequence (Q6W5P4 whole entry, looked up): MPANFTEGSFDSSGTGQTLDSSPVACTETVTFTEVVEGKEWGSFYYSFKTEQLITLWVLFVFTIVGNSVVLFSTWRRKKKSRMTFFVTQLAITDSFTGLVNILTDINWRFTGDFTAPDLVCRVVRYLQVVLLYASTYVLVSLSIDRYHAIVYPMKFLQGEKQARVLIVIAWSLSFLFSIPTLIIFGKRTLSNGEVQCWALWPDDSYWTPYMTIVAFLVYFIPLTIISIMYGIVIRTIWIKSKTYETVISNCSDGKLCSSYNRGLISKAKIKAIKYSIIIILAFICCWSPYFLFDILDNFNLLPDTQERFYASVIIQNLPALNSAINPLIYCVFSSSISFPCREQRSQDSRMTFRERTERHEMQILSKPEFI
HPGD block: inhibitors of human 15-hydroxyprostaglandin dehydrogenase (HPGD); 150,000 compounds, 4.3% hits; AID 894; Potency, µM, usual class: inhibitors; purified HPGD, NADH fluorescence kinetic, PGE2 substrate; P15428
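20 nM HPGD preincubated 15 min at room temperature with compound in 50 mM Tris-HCl pH 8, 0.01% Tween 20. Started with 1 mM NAD+ and 30 uM prostaglandin E2; NADH fluorescence (360/450 nm) read 5 times over 30-s intervals, last minus first.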
IMPase Li inh: membrane-permeable IMPase blocker, potentiated with lithium; CHO-M1 cells, IP1 TR-FRET (IP-One), carbachol + lithium; Potency, µM (top dose mostly 59.4 µM), most hits filed as inhibitors; 210,000 compounds, 0.35% hits; AID 1457; active means well fitted curve in the direction sought with a large enough effect; inconclusive means small, poorly fitted or top-dose-only effect, or another doubt; inactive means no such curve, though single readings can be large; an effect the other way counts as inactive or inconclusive;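 further: IP1 builds up when IMPase is blocked and the TR-FRET signal falls; nearly all actives have a fitted effect of over 50% in size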
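Test compounds were applied to CHO-M1 cells previously cultured for 16–30 h at 2000 per well. A small lithium amount accompanied them; after 30 min at 37C, IP1 was quantified by TR-FRET.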
Of the large screens only hits and unclear results are named; the others gave an inactive call. This is a sample that favours compounds with a hit; in the whole collection about 11% have one here. Unless noted, the call rests on the fitted dose curve; in most records, active means well fitted inhibition curve with a large enough effect (not every such curve was filed as active); inconclusive means small, poorly fitted or top-dose-only effect, or another doubt; inactive means no such curve, though single readings can be large or run the other way.

Cc1c(C)[n+](=O)c(-c2ccco2)c(C)n1[O-]	ALDH1A1 inh 25µM
CCc1ccccc1NS(=O)(=O)c1cc(C)ccc1OC	none
Cc1ccc(C(=O)CN2CCC(NC(=O)C3CCCCC3)CC2)cc1	ALDH1A1 inh 14µM
COc1ccccc1NC(=O)CSC1CC(=O)N(c2ccc3c(c2)OCO3)C1=O (configuration not stated)	ALDH1A1 inh 0.562µM
CCOc1ccc(Cc2c(Cl)nc(SC)nc2N(C)C)cc1	none (no result: IMPase inh)
O=C(NCCc1ccccc1)c1ccco1	none
CN(Cc1ccccc1)S(=O)(=O)c1ccc(NC(=S)NC(=O)C2CCCCC2)cc1	IMPase inh inconclusive
O=C(OCCN1CCOCC1)C(c1ccccc1)c1ccccc1	ALDH1A1 inh 25µM, PNC inhibitor inconclusive
N#C/C(=C/c1ccc(-c2ccc(Br)cc2)o1)C(=O)NC1CCCCC1	ALDH1A1 inh 1.1µM (no result: IMPase inh)
CCn1nnnc1SCC(=O)c1cc(OC)ccc1OC	ALDH1A1 inh 14µM
COc1ccccc1COn1c(=O)c(-c2ccco2)[n+]([O-])c2ccccc21	ALDH1A1 inh 22µM (no result: IMPase inh, PNC inhibitor, HPGD block)
CN(C)CCN(C(=O)c1ccc(N2C(=O)CCC2=O)cc1)c1nc2cc3c(cc2s1)OCCO3	ALDH1A1 inh 28µM (no result: IMPase inh, PNC inhibitor, HPGD block)
CN(C)c1ccc(NC(=O)CSc2nc(N)c(C(=O)Nc3ccc(N(C)C)cc3)s2)cc1	IMPase inh inconclusive, ALDH1A1 inh 25.1µM
Cc1nn(Cc2ccccc2Cl)c(C)c1N	none
O=C1NCCC/C1=N/Nc1ccc(F)cc1	ALDH1A1 inh 13µM (no result: IMPase inh, PNC inhibitor, HPGD block)
COc1cc(-c2ccc(N=Nc3ccc4c(S(=O)(=O)O)cc(S(=O)(=O)O)c(N)c4c3O)c(OC)c2)ccc1N=Nc1ccc2c(S(=O)(=O)O)cc(S(=O)(=O)O)c(N)c2c1O	IMPase inh inconclusive, ALDH1A1 inh inconclusive, HPGD block 14µM (no result: PNC inhibitor, NPSR antag)
CC(Oc1ccc(Cl)cc1Cl)C(=O)Nn1cnnc1 (configuration not stated)	PNC inhibitor -119
CCOC(=O)c1c(-c2ccc(C)o2)csc1NC(=S)NC(=O)c1cccs1	ALDH1A1 inh 18µM, HPGD block inconclusive (no result: IMPase inh)
CCCCCOc1ccc(NC(=O)C(=O)NCCC2=CCCCC2)cc1	none
Cn1c(SCc2ccc(C(=O)Nc3nccs3)cc2)nnc1-c1ccccc1	ALDH1A1 inh inconclusive, HPGD block 14µM
COc1ccc2[nH]c(=O)c(CN(C(=O)c3cccnc3)c3ccccc3)cc2c1	ALDH1A1 inh inconclusive, HPGD block inconclusive
Cc1cc(Oc2ccc(OCC(N)=O)nn2)nc(Cl)n1	none (no result: IMPase inh, PNC inhibitor, HPGD block)
C/C(=N\NS(=O)(=O)c1ccc(C)cc1)c1cc2ccccc2oc1=O	ALDH1A1 inh 15.8µM (no result: IMPase inh, PNC inhibitor, HPGD block)
COc1ccc(C(C(=O)NC2CCCC2)N(CCN(C)C)C(=O)c2snc(C(N)=O)c2N)cc1 (configuration not stated)	ALDH1A1 inh inconclusive, PNC inhibitor -114, HPGD block inconclusive
COc1ccccc1CNC(=O)C(NC(=O)c1ccccc1C)C(C)C (configuration not stated)	none (no result: IMPase inh, PNC inhibitor, HPGD block)
O=C(N/N=C/c1ccco1)c1cc(-c2cccc(Br)c2)nc2ccccc12	HPGD block inconclusive (no result: IMPase inh)
CC(C)C(=O)Nc1ncc(C(F)(F)F)cc1Cl	none
Clc1cccc(Cl)c1NC1=NCCC1	none
CC1(C)CC(NC(=O)C23CCC(C)(C(=O)C2=O)C3(C)C)CC(C)(C)N1 (configuration not stated)	none (no result: IMPase inh, PNC inhibitor, HPGD block)
O=C(NC1CCCCCCC1)c1ccc(CNc2c(N3CCOCC3)c(=O)c2=O)cc1	ALDH1A1 inh inconclusive, HPGD block 18µM
O=C(CCCCCCN1C(=O)c2ccccc2C1=O)Nc1nccs1	NPSR antag inconclusive, HPGD block 7.9µM
C/C(=N/Nc1nc(-c2ccc(Cl)cc2)cs1)c1cccs1	ALDH1A1 inh 15.8µM, PNC inhibitor inconclusive
O=C(Nc1ccc2c(c1)OCO2)C1CCN(C(=O)c2ccc(Br)cc2)CC1	ALDH1A1 inh inconclusive (no result: IMPase inh, PNC inhibitor, HPGD block)
COc1ccc(C(CNC(=O)c2ccc(S(=O)(=O)N3CCOCC3)cc2)N2CCCCC2)cc1 (configuration not stated)	ALDH1A1 inh inconclusive
COc1ccccc1NC(=O)/C(=C/c1cccs1)NC(=O)c1ccco1	none (no result: IMPase inh, ALDH1A1 inh, PNC inhibitor, HPGD block, IMPase Li inh)
Cc1ccccc1NC(=O)C1CC(=O)N(c2ccc3c4c(cccc24)CC3)C1 (configuration not stated)	ALDH1A1 inh inconclusive
O=C(CSc1c[nH]c2ccccc12)NCc1ccc2c(c1)OCO2	none
O=C(CNc1ccc2c(c1)OCO2)N/N=C\c1cn(Cc2ccc(F)cc2)c2ccccc12	ALDH1A1 inh 2µM (no result: IMPase inh)
O=[N+]([O-])c1c(Nc2ccccc2)ccc2nonc12	none
O=[N+]([O-])c1ccc(N2CCCCC2)cc1N1CCOCC1	NPSR antag inconclusive
Cc1cnc(CNc2ncncc2-c2ccc(C(=O)N(C)C)cc2)cn1	none (no result: IMPase inh, PNC inhibitor, NPSR antag)
COc1cc(CN2CCNC(=O)C2CC(=O)N2CCc3ccccc3C2)cc(OC)c1 (configuration not stated)	ALDH1A1 inh 25.1µM (no result: IMPase inh, PNC inhibitor, HPGD block)
CCc1ccc(C=NC23CN4CN(CN(C4)C2)C3)s1	ALDH1A1 inh 7.9µM
O=C(O)C=C1CCN(c2ncc(C(F)(F)F)cc2Cl)CC1	none
CCC/C=C/C(C)O (configuration not stated)	none (no result: IMPase inh, PNC inhibitor, NPSR antag)
CCC(CC(C)(C)O)C(=O)NNC(=S)Nc1ccccc1 (configuration not stated)	ALDH1A1 inh 25µM (no result: IMPase inh, PNC inhibitor, HPGD block)
CCCc1nc(N2CCOCC2)c2sc(=S)n(-c3ccccc3)c2n1	ALDH1A1 inh 10µM
CC(=O)c1c(C)[nH]c(C(=O)NCCc2ccccc2)c1C	none
CCCn1c(C)cc(-c2csc(N)n2)c1C	ALDH1A1 inh 11µM
O=C(Cc1ccc(S(=O)(=O)N2CCCC2)s1)N1CCOCC1	none
COc1cccc(CN2CCNC(=O)C2CC(=O)N(C)Cc2cnccn2)c1OC (configuration not stated)	none (no result: IMPase inh, PNC inhibitor, HPGD block)
COCCNC(=S)N(Cc1cccs1)Cc1cc2cccc(C)c2[nH]c1=O	ALDH1A1 inh 12.6µM (no result: IMPase inh, PNC inhibitor, HPGD block)
CCOC(=O)c1sc(SCC(=O)Nc2ccc(N(C)C)cc2)nc1N	ALDH1A1 inh 22.4µM, PNC inhibitor inconclusive, NPSR antag inconclusive
Cc1ccc2oc(=O)c3cnn(CC(=O)N4CCCCC4C)c3c2c1 (configuration not stated)	ALDH1A1 inh inconclusive, PNC inhibitor inconclusive

High-throughput results deposited in PubChem BioAssay by National Center for Advancing Translational Sciences (NCATS).
